Laboratory results as given in ChEMBL document CHEMBL3988442, “University of Dundee, Small-Polar-MMV Screening Library” (2021).
In all, about 48,000 compounds went through this assay and about 13,000 (27%) showed an effect of 50% or more. The list shows a part of the results.

These compounds were tested on Wolbachia pipientis (assay: Anti-Wolbachia Cell-Based Screen). Conditions: 5 µM.
Format: functional
Parameters: scale not given: in the data most compounds retested in dose-response had high values

Row | Compound | Percent Effect
1 | Cc1cccc(-c2nccnc2C2CCN(C)CC2)c1C | 64.83%
2 | Cc1sc2c(C3CCCNC3)nc(Nc3cccc(F)c3)n2c1C.Cl (stereo unspecified) | 138.6%
3 | c1ccc(-n2ncc(CNC3CCc4ncnn4C3)n2)cc1 (stereo unspecified) | -11.2%
4 | Cc1ccc(NC2CCN(C(=O)CCc3ccco3)CC2)nn1 | -2.742%
5 | CN(C)C(=O)N1CCCn2nc(CNC(=O)CCc3cccs3)cc2C1 | 2.264%
6 | O=C(O)C(F)(F)F.O=C1CC[C@@H]2[C@@H](CCN2C(=O)c2ccsc2)N1Cc1ccncc1 | -34.69%
7 | CS(=O)(=O)NC[C@H]1OC[C@@H](NC2CCC(F)(F)CC2)[C@@H]1O | -4.949%
8 | NC(=O)CN(C(=O)c1cccc(C(F)(F)F)c1)C1CCCC1 | -15.86%
9 | CN(Cc1ccccn1)C(=O)c1ccc2c(c1O)OC(C)(C)C2 | -37.36%
10 | Cc1ncc(-c2ccnc(NCCc3ccc(F)cc3)n2)c(=O)[nH]1 | 69.11%
11 | Cc1nc(C)n(CCCn2ccnc2-c2cc3n(n2)CCCNC3)n1 | 0.4256%
12 | CCc1nnc(CN(C)c2nccc(N3CCCC(O)C3)n2)o1 (stereo unspecified) | 80.06%
13 | CCC(=O)NC(CC)c1ccccc1C (stereo unspecified) | 115.1%
14 | COc1ccc2c(c1)CC(C(=O)N(C)Cc1noc3c1CCCC3)CO2 (stereo unspecified) | -16.58%
15 | CCc1ncc(C(=O)N(CCOC)Cc2ccccc2F)cn1 | -19.66%
16 | Cc1ccccc1CN1CCN(C(=O)c2ccn(C(C)(C)C)c2)CC1 | 106.5%
17 | COc1ccc(O[C@H]2COCCN(C(=O)c3ccno3)C2)cc1 | -10.22%
18 | CN(CC1CCOC1)c1ncc(Br)cn1 (stereo unspecified) | 108.2%
19 | CC(O)CN1CCN(C(=O)c2ccc(N(C)C)nc2)CC1 (stereo unspecified) | 3.143%

Row | Compound | Percent Effect
20 | O=C(O)C(F)(F)F.O=C([C@H]1CC[C@@H]2[C@@H](CCN2Cc2nccs2)O1)N1CCOCC1 | 110.8%
21 | CN1[C@@H](c2ccccc2)[C@@H](C(=O)NCc2ccncc2)C[C@@]1(C)C(=O)O | 1.416%
22 | COc1ccnc(N2CCN(C(=O)Cc3ccc(C#N)cc3)CC2)n1 | 1.226%
23 | N#Cc1cccc(N2CCCC3(C2)CN(c2ncccn2)CCO3)n1.O=C(O)C(F)(F)F (stereo unspecified) | -0.7909%
24 | CC(C)c1nc2n(n1)CC(Nc1ncnc3ccccc13)CC2 (stereo unspecified) | -42.74%
25 | CN(C)C1CCN(C(=O)NCc2ccccc2Cn2cncn2)CC1 | -21.25%
26 | CN1C[C@@H](C(=O)NC(C)(C)C)[C@@]2(CCc3ccccc3C(=O)N2)C1 | 141.5%
27 | Fc1cccc(N2C[C@H]3CCN(c4cccnc4)C[C@H]3C2)c1.O=C(O)C(F)(F)F | 6.711%
28 | O=C(NC1CC1)N1CCc2ccc(=O)n(Cc3cccnc3)c2CC1.O=C(O)C(F)(F)F | -14.38%
29 | CC(C)(C)S(=O)(=O)CCNC(=O)c1cnc(-c2ccccc2)nc1 | -10.41%
30 | CC(C)COC[C@@H]1CC[C@H]2[C@H](CCN2C(=O)c2ccncc2F)O1.O=C(O)C(F)(F)F | 105.1%
31 | COc1ccc(C(=O)N2C[C@@H](CN3CCOCC3)[C@@H](CO)C2)c(C)c1 | -1.833%
32 | Cc1nc(CNCc2c(C)nn(C)c2N2CCOCC2)cs1 | -13.32%
33 | COc1nc(C)c(C(=O)N2CCN(c3ncccc3C)CC2)s1 | -23.23%
34 | CCC(C(=O)NCc1csc(-c2ncccn2)n1)n1cccn1 (stereo unspecified) | 6.719%
35 | COCCN1CCN(C(C)C(=O)Nc2ccnn2C(C)C)CC1 (stereo unspecified) | -8.101%
36 | Cc1noc([C@H]2C[C@H]3OCC[C@H]3N(S(C)(=O)=O)C2)n1 | 101.7%
37 | COCCOc1ccc(-c2noc([C@@H]3CCCN3C3CCC3)n2)cn1 | -15.03%
38 | CC(C)c1nc(CCN(C)C(=O)C2COc3ccccc3C2)no1 (stereo unspecified) | -22.02%

Row | Compound | Percent Effect
39 | O=C(Cc1ccccc1)N1CCC(c2nnc(-c3ccccn3)o2)CC1 | 100.4%
40 | CCc1sc(-c2nnc(CNC(C)Cn3cccn3)o2)cc1C (stereo unspecified) | -4.192%
41 | CN1CCCc2cc(-c3cncn3CCNC3CCS(=O)(=O)C3)ccc21.Cl (stereo unspecified) | 82.25%
42 | CCc1cc(C)c(C(=O)N2CCCC2CC(=O)c2cnn(C)c2)o1 (stereo unspecified) | -2.154%
43 | Cl.Nc1nc(C(=O)NCC2CCC3(CCNCC3)CO2)cs1 (stereo unspecified) | -0.4275%
44 | Cc1cccc(N2CC[C@H]3[C@H]2CCN3C(=O)c2cnn(C)c2)n1 | 8.202%
45 | CC(C)=CCN1CCN(Cc2nccn2C)[C@H]2CS(=O)(=O)C[C@H]21 | 99.3%
46 | CS(=O)(=O)NCC(=O)N1CCCC1c1noc(C2CC2)n1 (stereo unspecified) | -4.288%
47 | NC(=O)Cn1cc(NC(=O)NCCN2CCc3ccccc3C2)cn1 | 93.55%
48 | Fc1ccccc1CN1CCCN(c2ccc3cc[nH]c3n2)CC1 | -2.258%
49 | CSCCC(C)(O)CNC(=O)c1ccsc1 (stereo unspecified) | -0.07665%
50 | CC(C)(CN)NS(=O)(=O)c1c(F)cccc1F.Cl | -5.219%
51 | c1cnnc(N2CCCC(NCc3nc(C4CC4)no3)C2)c1 (stereo unspecified) | 9.898%
52 | Cc1cccc(C)c1OCCNC(=O)NC(C)c1nncn1C (stereo unspecified) | 5.116%
53 | O=C1N(c2ccc(Cl)cc2)Cc2n[nH]c(=O)n21 | 3.53%
54 | COc1ccc(CC(=O)N2CCC(c3nncn3C)CC2)cc1F | -9.824%
55 | O=C(C1CC(=O)N(c2n[nH]c3cc(Br)ccc23)C1)N1CCSCC1 (stereo unspecified) | 118.9%
56 | CN(C)C[C@@H]1CCC[C@@H]2CN(c3ncccn3)C[C@@H]21.O=C(O)C(F)(F)F | 2.797%
